Test in all cases: NCI-60 one-dose screen, 48 h (100 = growth as untreated, 0 = no growth, -100 = all killed)
Conditions in all cases: 10 µM unless noted

For assay [1], the system named is OVCAR-8 ovarian.
The test system of assay [2] is OVCAR-5 ovarian.
Assay [3] relates to OVCAR-4 ovarian.
For assay [4], the system named is SK-OV-3 ovarian.
The test system of assay [5] is IGROV1 ovarian.
The test system of assay [6] is OVCAR-3 ovarian.
For assay [7], the system named is HS 578T breast.
The test system of assay [8] is NCI/ADR-RES ovarian.
Assay [9] concerns T-47D breast.
Assay [10] concerns BT-549 breast.
Assay [11] has as its system MDA-MB-435 melanoma.
Assay [12] concerns SW-620 colon.
For assay [13], the system named is MCF7 breast.
In assay [14] the test system is HCT-116 colon.
Assay [15] has as its system HCC-2998 colon.
The subject of assay [16] is KM12 colon.
Assay [17] relates to RPMI-8226 leukemia.

About 83,000 compounds went through this panel and 20% of them were active in at least one assay; those are over-represented in the sample as a whole.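 Assay: single dose, 48 h. Readout: percent growth (0 = no net growth; negative = cell death). Active: <10.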 Values without a mark were called inactive. Active and inactive are the calls of the source.

This passage reports growth results from PubChem BioAssay (NCI).

On to `Cc1c(C(N)=O)sc2c1C(=O)N(Cc1ccccc1)C1=NN=C(c3ccc(Cl)cc3)CN12`, for which the growth in assay [1] was 18.1%; in assay [2] it was 57.2%; in assay [3], 48.6%; in assay [4] it was 58.5%; in assay [5] it was 42.6%; in [6], 31.5%. The growth in [7] was 78.2%; in assay [8] it was 9.99% (active); in assay [9], 63.4%; in [10], 58.2%; in [11], 66.3%; in assay [12], 57.5%. Moreover, the growth was 37.8% in assay [13], 18.8% in [14], 40.9% in assay [15] and 42.6% in assay [16].
`COc1ccc(/C=C2\COc3ccc(O)c(O)c3C2=O)cc1OC`: the growth in assay [1] was 8.42% (active); in assay [2], -16.6% (active); in assay [3] it was 30.1%; in [4], 40.2%; in assay [5], -33.4% (active); in assay [6], -16.7% (active). Also, the growth in [7] is 17.8%; in assay [8], 2.76% (active); in assay [9] it was -5.4% (active); in assay [10], 29.4%; in assay [11], -0.882% (active); in assay [12], 4.03% (active). Moreover, the growth is -24.8% (active) in [14], 46.1% in assay [15] and 10.4% in assay [16].
As for `Clc1ccccc1[C@@H]1C[C@@H]2Cc3cc(Br)c4ccccc4c3N1O2`, the growth in assay [1] was 61.1%; in [2], 70.9%; in assay [3], 49.9%; in [4], 38.5%; in assay [5], 48.7%; in assay [6], -8.24% (active). For the same molecule, the growth in [7] was 28.4%; in [8], 15.4%; in assay [9], 65.3%; in [10] it was 50.1%; in assay [11] it was -32% (active); in [12] it was 16.6%. Moreover, the growth in [13] is 12.7%; in assay [14], 20.3%; in assay [15], 56.4%; in assay [16], 33.5%.
For the molecule `CC/C=C\C=C/C(=O)N/C=C/CC1Cc2cccc(O)c2C(=O)O1` (stereo not drawn), the growth is 90.5% in assay [1]; 91% in assay [2]; 80.2% in assay [3]; 63.9% in [4]; 79.1% in [5]; 86% in assay [6]. Further, the growth in assay [7] is 50.7%; in assay [8], 57.2%; in assay [9], 67.2%; in assay [10], 75.2%; in assay [11], -52.1% (active); in assay [12], 26.9%. The values for the growth in assay [13], in assay [14] and in assay [16] were 67.3%, 33.8% and 42.1%, respectively.
On to `O=C1N(C2CCCCC2)C(=O)N1C1CCCCC1`, for which the growth was -16.7% (active) in assay [17]; 28.9% in assay [2]; 71.8% in assay [4]; 59.7% in assay [6]; -2.96% (active) in [7]; 35.5% in assay [8]. In addition, the growth was 43.7% in [9]; 33.6% in assay [10]; 57.4% in assay [11]; 48.5% in assay [12]; 42.9% in [13]; 44.2% in [14]. Moreover, the growth in assay [15] is 49.3%; in assay [16] it was 7.4% (active).
For the molecule `O=c1[nH]c(=O)n(C2CC(O)C(CO)O2)cc1C(F)(F)F` (stereo not drawn), the growth was -23% (active) in assay [17]; 54.5% in [2]; 78.1% in [3]; 74.3% in assay [4]; 69.7% in assay [6]; 70.8% in [7]. The growth is -56.9% (active) in assay [8]; 52.8% in assay [9]; 47.8% in [11]; 52.7% in assay [12]; 23.6% in assay [13]; 39.4% in [14]. For the same molecule, the growth in assay [16] is 51.8%.
Turning to `CCCCCCCC/C=C/CCCCCCCC1=NC(C)(C)CN1CCO`, the growth in assay [1] is 45%; in [2] it was 87.3%; in [3] it was 52.3%; in [4], 78.6%; in assay [5], -40.5% (active); in [6], 32.8%. In addition, the growth in [7] was 35.1%; in assay [8] it was 77.3%; in [9] it was 0.508% (active); in assay [10], 78.1%; in assay [11], -31.9% (active); in assay [12], -66.3% (active). The growth in [13] is -55.5% (active); in [14] it was -68% (active); in assay [15] it was -86.6% (active); in [16], -68.5% (active).
As to `CCCCCCCCCCCCCCCCCc1nccn1CCO`, the growth in [17] is 82.3%; in assay [2], 71.4%; in assay [4], 94.6%; in [5], 68.5%; in assay [6], 86.2%; in [7], 83.4%. Further, the growth is 59.9% in assay [8]; 47.1% in assay [9]; 70% in assay [10]; 95% in assay [11]; 61.3% in assay [12]; 55.4% in [15]. For the same molecule, in assay [16], the growth was 85.6%.
For the molecule `CN1C(=O)/C(=C/c2nc(-c3cccc(F)c3)n3ccccc23)c2ccccc21`, the growth in assay [1] was 34.9%; in assay [2], 100%; in [3], 41.9%; in assay [4] it was 66.6%; in assay [5] it was 7.47% (active); in assay [6] it was 60.6%. Further, the growth in assay [7] is 33%; in [8] it was 66.4%; in assay [9] it was 50.1%; in assay [11], 93.6%; in [12] it was 84.6%; in assay [13] it was 44.3%. In addition, the results for the growth in assay [14], in [15] and in assay [16] were 44.5%, 99.4% and 94.1%, respectively.
Turning to `O=C1OCCCCCCCCCC#Cc2ccccc21`, the growth in [1] was 105%; in [2], 99%; in assay [3], 91.3%; in assay [4], 97.3%; in assay [5] it was 72.1%; in assay [6], 122%. Further, the growth in assay [7] was 108%; in assay [8], 99.7%; in assay [9], 80.1%; in [10], 124%; in assay [11], 104%; in [12], 93.9%. In addition, the growth in assay [13] is 164%; in assay [14], 70.4%; in [16], 136%.
